In the supplement of paper PMC10849652:
Targets with a hit are over-represented here; the source holds about 7,900 in all. About 0.6% of all pairs of compound and target were hits. Values without a mark were called inactive.

compound: C1CN(CCC1(CC2=CC=C(C=C2)Cl)N)C3=NC=NC4=C3C=CN4; experiment: log2 fold change, soluble protein after heating vs DMSO (PISA); higher = thermal stabilisation; K562 cells, 10 uM, 30 min; active = over 0.2 and 3.5 SD of the protein, either way, in both replicates (recomputed)
Summary of the method: (§1)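 K562 cells at 2×10^6 cells/mL were exposed to 10 μM compound for 30 min, then aliquots were heated for 3 min across 48°C-58°C, pooled, and extracted in PBS containing 0.5% NP-40 at 4°C. The supernatant after 21,000xg for 90 min was taken as soluble protein and measured by TMTpro 16plex LC-MS/MS with channel sums equalised. Thermal stability is reported relative to control samples, with values from duplicates. Fold changes are given on a log2 scale.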

UniProt Q9H773, sequence (Q9H773 whole entry, looked up): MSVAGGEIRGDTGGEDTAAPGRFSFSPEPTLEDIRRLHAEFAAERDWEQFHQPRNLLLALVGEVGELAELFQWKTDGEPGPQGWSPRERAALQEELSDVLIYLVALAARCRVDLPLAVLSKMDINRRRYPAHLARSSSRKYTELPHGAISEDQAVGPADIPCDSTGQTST
UniProt Q5QP82, sequence (Q5QP82 whole entry, looked up): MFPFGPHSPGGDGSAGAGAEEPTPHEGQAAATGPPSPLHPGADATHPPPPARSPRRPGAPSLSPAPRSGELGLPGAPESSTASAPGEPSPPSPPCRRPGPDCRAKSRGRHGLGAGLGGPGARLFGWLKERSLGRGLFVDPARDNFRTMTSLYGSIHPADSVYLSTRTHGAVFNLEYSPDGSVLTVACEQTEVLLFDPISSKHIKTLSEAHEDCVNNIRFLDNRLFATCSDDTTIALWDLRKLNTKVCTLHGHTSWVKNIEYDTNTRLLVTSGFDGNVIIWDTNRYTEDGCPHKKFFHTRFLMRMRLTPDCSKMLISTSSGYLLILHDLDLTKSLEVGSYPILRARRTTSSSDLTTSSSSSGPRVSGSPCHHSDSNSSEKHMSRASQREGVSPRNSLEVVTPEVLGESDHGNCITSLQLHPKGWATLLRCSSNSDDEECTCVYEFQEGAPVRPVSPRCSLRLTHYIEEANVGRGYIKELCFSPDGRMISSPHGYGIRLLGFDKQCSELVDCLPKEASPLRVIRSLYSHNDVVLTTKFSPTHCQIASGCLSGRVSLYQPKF
UniProt P60842, sequence (P60842 whole entry, looked up): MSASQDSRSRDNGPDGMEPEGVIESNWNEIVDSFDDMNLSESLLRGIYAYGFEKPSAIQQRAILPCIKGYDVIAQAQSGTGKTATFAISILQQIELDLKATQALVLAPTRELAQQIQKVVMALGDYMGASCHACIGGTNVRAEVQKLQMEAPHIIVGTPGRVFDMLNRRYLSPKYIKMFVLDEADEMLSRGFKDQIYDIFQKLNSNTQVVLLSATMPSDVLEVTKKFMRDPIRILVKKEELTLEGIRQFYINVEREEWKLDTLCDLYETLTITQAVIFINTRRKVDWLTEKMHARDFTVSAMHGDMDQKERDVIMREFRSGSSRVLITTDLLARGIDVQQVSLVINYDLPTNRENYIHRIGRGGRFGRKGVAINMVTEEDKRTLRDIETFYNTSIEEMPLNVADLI
UniProt O60911, sequence (O60911 whole entry, looked up): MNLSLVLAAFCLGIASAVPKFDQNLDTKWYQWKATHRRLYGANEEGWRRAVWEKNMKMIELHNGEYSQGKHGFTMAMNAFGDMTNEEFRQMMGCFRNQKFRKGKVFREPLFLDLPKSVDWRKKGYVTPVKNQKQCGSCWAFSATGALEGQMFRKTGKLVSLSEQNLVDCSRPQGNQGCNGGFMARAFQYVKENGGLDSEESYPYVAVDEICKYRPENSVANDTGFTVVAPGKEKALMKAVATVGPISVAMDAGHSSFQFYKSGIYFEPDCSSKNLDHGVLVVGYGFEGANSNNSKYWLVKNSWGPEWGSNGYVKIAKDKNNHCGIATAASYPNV
UniProt Q96KP1, sequence (Q96KP1 whole entry, looked up): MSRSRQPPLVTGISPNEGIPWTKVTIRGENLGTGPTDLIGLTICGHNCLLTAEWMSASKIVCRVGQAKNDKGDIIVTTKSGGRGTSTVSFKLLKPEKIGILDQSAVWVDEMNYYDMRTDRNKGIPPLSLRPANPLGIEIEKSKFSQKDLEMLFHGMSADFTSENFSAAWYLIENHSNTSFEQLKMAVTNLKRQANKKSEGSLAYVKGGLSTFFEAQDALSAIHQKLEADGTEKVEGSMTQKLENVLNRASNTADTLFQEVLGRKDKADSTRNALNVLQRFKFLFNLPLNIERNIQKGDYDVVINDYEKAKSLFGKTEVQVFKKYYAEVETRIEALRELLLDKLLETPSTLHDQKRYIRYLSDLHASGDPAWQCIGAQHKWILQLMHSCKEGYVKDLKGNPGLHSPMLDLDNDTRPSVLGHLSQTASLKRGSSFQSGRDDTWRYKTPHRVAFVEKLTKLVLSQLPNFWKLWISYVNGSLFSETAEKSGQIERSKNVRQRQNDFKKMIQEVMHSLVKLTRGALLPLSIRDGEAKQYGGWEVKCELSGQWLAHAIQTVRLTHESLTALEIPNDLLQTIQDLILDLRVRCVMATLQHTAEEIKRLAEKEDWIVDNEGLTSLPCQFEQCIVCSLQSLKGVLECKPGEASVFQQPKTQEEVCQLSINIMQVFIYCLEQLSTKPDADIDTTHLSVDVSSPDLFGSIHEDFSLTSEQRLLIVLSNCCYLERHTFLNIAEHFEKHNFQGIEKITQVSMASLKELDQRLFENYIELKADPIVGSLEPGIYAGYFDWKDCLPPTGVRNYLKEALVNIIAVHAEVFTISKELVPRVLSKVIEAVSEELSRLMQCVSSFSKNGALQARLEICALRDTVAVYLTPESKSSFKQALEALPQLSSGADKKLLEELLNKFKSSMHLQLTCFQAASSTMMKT
UniProt Q99615, sequence (Q99615 whole entry, looked up): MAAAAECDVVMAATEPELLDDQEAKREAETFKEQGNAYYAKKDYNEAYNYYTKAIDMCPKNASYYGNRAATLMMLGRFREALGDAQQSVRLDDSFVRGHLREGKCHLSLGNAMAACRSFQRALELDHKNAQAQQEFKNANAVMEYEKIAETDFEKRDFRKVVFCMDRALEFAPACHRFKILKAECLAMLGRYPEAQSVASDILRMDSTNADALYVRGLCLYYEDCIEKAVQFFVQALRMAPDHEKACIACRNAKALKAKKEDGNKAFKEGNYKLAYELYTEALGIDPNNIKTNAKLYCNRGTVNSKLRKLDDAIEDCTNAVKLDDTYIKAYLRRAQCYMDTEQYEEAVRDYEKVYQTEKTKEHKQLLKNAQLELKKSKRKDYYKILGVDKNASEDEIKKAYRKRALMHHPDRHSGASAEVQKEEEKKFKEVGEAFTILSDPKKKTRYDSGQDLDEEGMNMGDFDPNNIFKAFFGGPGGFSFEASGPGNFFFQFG
UniProt P98082, sequence (P98082 whole entry, looked up): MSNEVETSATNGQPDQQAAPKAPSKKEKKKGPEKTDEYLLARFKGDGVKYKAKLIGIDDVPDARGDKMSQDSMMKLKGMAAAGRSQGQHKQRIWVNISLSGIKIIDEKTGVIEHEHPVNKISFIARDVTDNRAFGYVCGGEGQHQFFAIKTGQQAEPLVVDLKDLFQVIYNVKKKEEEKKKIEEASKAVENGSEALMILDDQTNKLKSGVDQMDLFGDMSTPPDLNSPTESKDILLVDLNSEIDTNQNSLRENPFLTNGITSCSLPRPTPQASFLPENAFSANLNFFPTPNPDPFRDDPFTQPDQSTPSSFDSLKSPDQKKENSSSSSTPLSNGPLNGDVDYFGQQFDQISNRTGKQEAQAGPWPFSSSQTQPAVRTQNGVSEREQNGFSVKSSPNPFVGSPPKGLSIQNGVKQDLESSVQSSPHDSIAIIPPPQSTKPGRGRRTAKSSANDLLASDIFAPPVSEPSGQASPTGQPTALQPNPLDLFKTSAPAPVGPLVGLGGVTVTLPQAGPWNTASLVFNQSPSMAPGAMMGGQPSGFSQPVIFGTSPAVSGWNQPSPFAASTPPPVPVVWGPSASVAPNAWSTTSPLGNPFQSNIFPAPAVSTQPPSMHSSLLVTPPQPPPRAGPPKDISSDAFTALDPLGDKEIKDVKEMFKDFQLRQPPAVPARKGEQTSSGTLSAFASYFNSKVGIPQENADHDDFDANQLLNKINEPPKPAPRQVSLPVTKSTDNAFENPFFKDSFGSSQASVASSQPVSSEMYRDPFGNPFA
UniProt Q16850, sequence (Q16850 whole entry, looked up): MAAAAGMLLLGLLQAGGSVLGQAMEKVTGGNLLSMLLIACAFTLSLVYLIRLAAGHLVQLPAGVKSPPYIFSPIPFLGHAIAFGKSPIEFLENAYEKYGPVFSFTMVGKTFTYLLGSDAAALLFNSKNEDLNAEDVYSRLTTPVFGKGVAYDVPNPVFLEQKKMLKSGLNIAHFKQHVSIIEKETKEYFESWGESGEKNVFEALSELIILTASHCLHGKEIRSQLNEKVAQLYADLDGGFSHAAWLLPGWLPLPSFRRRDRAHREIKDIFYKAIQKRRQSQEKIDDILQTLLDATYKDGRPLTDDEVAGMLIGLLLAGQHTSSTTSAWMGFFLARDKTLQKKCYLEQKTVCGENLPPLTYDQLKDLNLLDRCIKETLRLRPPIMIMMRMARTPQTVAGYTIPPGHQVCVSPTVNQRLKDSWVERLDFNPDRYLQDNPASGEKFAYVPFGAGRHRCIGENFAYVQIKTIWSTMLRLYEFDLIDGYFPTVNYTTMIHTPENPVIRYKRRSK
UniProt P07711, sequence (P07711 whole entry, looked up): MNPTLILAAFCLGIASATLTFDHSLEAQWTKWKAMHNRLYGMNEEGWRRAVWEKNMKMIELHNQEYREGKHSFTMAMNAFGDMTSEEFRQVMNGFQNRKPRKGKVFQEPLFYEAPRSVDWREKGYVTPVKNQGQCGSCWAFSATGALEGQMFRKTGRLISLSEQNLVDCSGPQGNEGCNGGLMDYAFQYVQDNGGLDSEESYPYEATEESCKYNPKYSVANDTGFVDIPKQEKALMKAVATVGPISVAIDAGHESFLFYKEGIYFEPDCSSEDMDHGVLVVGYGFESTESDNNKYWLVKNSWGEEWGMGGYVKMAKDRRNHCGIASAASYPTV
UniProt O60573, sequence (O60573 whole entry, looked up): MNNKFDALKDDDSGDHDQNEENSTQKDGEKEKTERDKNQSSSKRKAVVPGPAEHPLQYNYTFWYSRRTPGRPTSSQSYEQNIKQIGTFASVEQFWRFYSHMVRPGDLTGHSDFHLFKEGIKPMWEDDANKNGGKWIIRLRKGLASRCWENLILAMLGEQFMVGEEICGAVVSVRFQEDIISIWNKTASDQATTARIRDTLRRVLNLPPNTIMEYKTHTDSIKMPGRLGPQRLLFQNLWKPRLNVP
UniProt Q96GE9, sequence (Q96GE9 whole entry, looked up): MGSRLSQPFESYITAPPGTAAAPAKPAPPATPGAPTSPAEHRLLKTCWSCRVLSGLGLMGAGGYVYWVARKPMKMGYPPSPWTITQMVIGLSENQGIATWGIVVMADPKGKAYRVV

| Target | log2 fold change |
| --- | --- |
| EOGT (UniProt Q5NDL2) | 0.04 |
| CUEDC2 (UniProt Q9H467) | -0.006 |
| DDX5 (UniProt P17844) | -0.127 |
| EIF4E2 (UniProt O60573) | -0.008 |
| ERLIN1 (UniProt O75477) | -0.124 |
| EEF1AKNMT (UniProt Q8N6R0) | -0.061 |
| EIF4A1 (UniProt P60842) | 0.054 |
| DCTPP1 (UniProt Q9H773) | -0.054 |
| DNAJB12 (UniProt Q9NXW2) | 0.033 |
| DDX4 (UniProt Q9NQI0) | -0.273 |
| EXOC2 (UniProt Q96KP1) | -0.119 |
| DMAC1 (UniProt Q96GE9) | 0.072 |
| EEA1 (UniProt Q15075) | 0.05 |
| DDX46 (UniProt Q7L014) | -0.141 |
| CYP51A1 (UniProt Q16850) | 0.137 |
| DCTN1 isoform 4 (UniProt Q14203) | -0.072 |
| CWC27 (UniProt Q6UX04) | -0.053 |
| DNAJC19 (UniProt Q96DA6) | 0.016 |
| DUS2 (UniProt Q9NX74) | 0.021 |
| ECH1 (UniProt Q13011) | -0.064 |

| Target | log2 fold change |
| --- | --- |
| DBT (UniProt P11182) | -0.065 |
| FAAP100 (UniProt Q0VG06) | 0.004 |
| FAM207A (UniProt Q9NSI2) | -0.054 |
| EEF1D isoform 2 (UniProt P29692) | -0.055 |
| DNAH11 (UniProt Q96DT5) | 0.119 |
| DAB2 (UniProt P98082) | -0.006 |
| DYNC1LI2 (UniProt O43237) | -0.052 |
| DNAJC7 (UniProt Q99615) | -0.043 |
| DLD (UniProt P09622) | 0.054 |
| DCAF10 (UniProt Q5QP82) | 0.006 |
| DCAF6 isoform 3 (UniProt Q58WW2) | 0.055 |
| FAM122A (UniProt Q96E09) | -0.075 |
| FAM83D (UniProt Q9H4H8) | -0.062 |
| DNAJB1 (UniProt P25685) | 0.009 |
| DNTTIP2 (UniProt Q5QJE6) | -0.111 |
| CTSL (UniProt P07711) | 0.005 |
| CTSV (UniProt O60911) | 0.022 |
| EDC3 (UniProt Q96F86) | -0.376 (active) |
| EIF3J (UniProt O75822) | -0.01 |

compound: C1COCCN1CCN2C3=CC=CC=C3N=C2NC(=O)C4=CC(=CC=C4)[N+](=O)[O-] [IRAK-1-4 Inhibitor I]; experiment: as above
Summary of the method: as §1

| Target | log2 fold change |
| --- | --- |
| EOGT (UniProt Q5NDL2) | -0.002 |
| CUEDC2 (UniProt Q9H467) | 0.035 |
| DDX5 (UniProt P17844) | -0.114 |
| EIF4E2 (UniProt O60573) | 0.064 |
| ERLIN1 (UniProt O75477) | -0.073 |
| EEF1AKNMT (UniProt Q8N6R0) | -0.081 |
| EIF4A1 (UniProt P60842) | -0.008 |
| DCTPP1 (UniProt Q9H773) | 0.017 |
| DNAJB12 (UniProt Q9NXW2) | -0.026 |
| DDX4 (UniProt Q9NQI0) | -0.033 |
| EXOC2 (UniProt Q96KP1) | -0.092 |
| DMAC1 (UniProt Q96GE9) | 0.018 |
| EEA1 (UniProt Q15075) | 0.037 |
| DDX46 (UniProt Q7L014) | -0.113 |
| CYP51A1 (UniProt Q16850) | -0.129 |
| DCTN1 isoform 4 (UniProt Q14203) | -0.101 |
| CWC27 (UniProt Q6UX04) | -0.045 |
| DNAJC19 (UniProt Q96DA6) | 0.045 |
| DUS2 (UniProt Q9NX74) | 0.014 |
| ECH1 (UniProt Q13011) | 0.056 |

| Target | log2 fold change |
| --- | --- |
| DBT (UniProt P11182) | -0.004 |
| FAAP100 (UniProt Q0VG06) | 0.026 |
| FAM207A (UniProt Q9NSI2) | -0.043 |
| EEF1D isoform 2 (UniProt P29692) | -0.038 |
| DNAH11 (UniProt Q96DT5) | 0.038 |
| DAB2 (UniProt P98082) | -0.009 |
| DYNC1LI2 (UniProt O43237) | 0.089 |
| DNAJC7 (UniProt Q99615) | -0.041 |
| DLD (UniProt P09622) | 0.079 |
| DCAF10 (UniProt Q5QP82) | 0 |
| DCAF6 isoform 3 (UniProt Q58WW2) | 0.025 |
| FAM122A (UniProt Q96E09) | 0.002 |
| FAM83D (UniProt Q9H4H8) | 0 |
| DNAJB1 (UniProt P25685) | -0.059 |
| DNTTIP2 (UniProt Q5QJE6) | -0.027 |
| CTSL (UniProt P07711) | 0.068 |
| CTSV (UniProt O60911) | 0.032 |
| EDC3 (UniProt Q96F86) | -0.029 |
| EIF3J (UniProt O75822) | 0.118 |
